The whole screen tested about 360,000 compounds, of which about 1,300 (0.36%) were called active. Shown is part of a subset that was picked to be rich in actives. Unmarked numbers belong to inactive results. Cut-off read from the data, not from the text of the source: active = inhibition above about 19%; inactive = the rest.
Each compound was assayed on T-cell receptor (TCR) (assay: small molecules blocking TCR binding to CD3 – biochemical, fluorescence, TAMRA-labeled TCR probe, primary screen (AID 651800;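 note: recombinant mutant TCR 2C K166C tagged with TAMRA read by polarization; 0% = receptor in buffer alone and 100% = receptor with positive control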)). Conditions: at 9.4 µM, active compounds read high.

SMILES | inhibition
O=C(N/N=C/c1ccc(Br)o1)c1cncc(Br)c1 | -0.44%
Cc1scc(C(=O)NNC(=S)NCc2ccccc2)c1C | 3.75%
COC(=O)[C@]12C[C@H](CC(=O)NCCCCc3ccccc3)C(=O)N(Cc3ccc4c(c3)OCO4)C1=C[C@H](C(C)(C)C)O[C@@H]2C | -0.56%
CC12CCC(C(=O)N(NC(=O)c3ccccc3O)C1=O)C2(C)C (stereo not drawn) | 33.6% (active)
Nc1[nH]c(C(=O)c2ccccc2)c(-c2ccc(Cl)cc2Cl)c1C(=O)c1ccccc1 | 4.17%
C=CC1=C(C(=O)O)N2C(=O)[C@@H](NC(=O)/C(=N\OCC(=O)O)c3csc(N)n3)[C@H]2SC1 | 4.98%
O=C(N[C@H](C(=O)N1CCC[C@H]1C(=O)NCCc1ccccc1Cl)c1ccccc1)c1ccccc1 | 7.43%
COc1ccc(Br)cc1C(=O)NC(=S)Nc1cc(-c2nc3ccccc3[nH]2)ccc1C | 55.2% (active)
CCCCCCCCN1C(=O)[C@@H](CC(=O)NCCCC)C[C@@]2(C(=O)OC)C1=C[C@H](C(C)(C)C)O[C@@H]2C | 4.32%
COc1ccc(/C(N)=N/OC(=O)CCCc2ccccc2)cc1 | 3.62%
Cc1cc(OCCCC(=O)Nc2cc(S(=O)(=O)N3CCOCC3)ccc2N2CCOCC2)ccc1Cl | 0.46%
COC(=O)c1c(-c2ccc(OC)cc2)c2c(c3c4cc(OC)ccc4n(S(=O)(=O)c4ccc(F)cc4)c13)C(=O)N(C)C2 | -4.92%
Cc1cc(N2CCN(C(=O)OC(C)(C)C)C[C@H]2C)ccc1N1CCN(Cc2ccccc2)[C@H](C)C1 | -1.77%
CSc1ccc(Oc2cccc3c2S(=O)(=O)N([C@H](C)c2ccccc2)C[C@@H](COCc2ccccc2)O3)cc1C | 11.5%
C=CCN=C1NC(c2cccc(C(F)(F)F)c2)C(C(=O)OC)=C(C)N1C (stereo not drawn) | -6.24%
COC(=O)Cc1nnn2c1[C@H](C)[C@H](c1ccccc1Br)OCC2 | -3.6%
COc1ccc(S(=O)(=O)Nc2ccc3c(c2)C(=O)N([C@H](C)CO)C[C@H](C)[C@@H](CN(C)C)OCCCC[C@H](C)O3)cc1 | -1.68%
O=C(Nc1cccc(-c2nc3ccccc3[nH]2)c1)c1ccc(C(=O)Nc2cccc(-c3nc4ccccc4[nH]3)c2)cc1 | 26.7% (active)
COC(=O)[C@]12C[C@H](CC(=O)NCc3ccc(C)o3)C(=O)N(CCC3=CCCCC3)C1=C[C@H](C(C)(C)C)O[C@@H]2C | -1.26%
Cc1ccc(Cc2cnc(N)s2)o1 | 20.7% (active)
Nc1nc2c(ncn2[C@@H]2O[C@H](C(=O)N[C@@H](Cc3ccccc3)C(=O)NCc3ccccc3)[C@@H](O)[C@H]2O)c(=O)[nH]1 | -1.96%

SMILES | inhibition
COc1ccc(SSc2ccc(OC)cc2C(=O)O)c(C(=O)O)c1 | 5.64%
O=C(/C=C/c1cn(-c2ccccc2)nc1-c1ccc2c(c1)OCCO2)NCCCN1CCOCC1 | -3.23%
Cc1ccc2nc(-c3ccc(CN4CCC(n5cc(-c6ccccc6)[nH]c5=O)CC4)cc3)c(-c3ccccc3)nc2c1 | 5.23%
CCCCNc1cccc2c1S(=O)(=O)N[C@@H](C)CO2 | 2.35%
Cc1ccc(NC(=O)N2c3ccccc3SC2c2ccco2)c(C)c1 (stereo not drawn) | 1.82%
COC(=O)[C@]12C[C@H](CC(=O)NCCC(C)C)C(=O)N(CCc3ccc(OC)c(OC)c3)C1=C[C@H](C(C)(C)C)O[C@@H]2C | -1.41%
CC(NC(=O)c1ccccc1F)c1cccc2ccccc12 (stereo not drawn) | -0.21%
CC(=N\NC(=O)c1cc(Br)ccc1O)/C(=N/O)C(=O)Nc1ccccc1 | 35.2% (active)
Nc1ccc2nc3c(=O)[nH]c(=S)[nH]c3nc2c1 | 109% (active)
CCCC1OC23CCCCC2C(C#N)(C#N)C1(C#N)C(=N)O3 (stereo not drawn) | 24.9% (active)
Cc1nc(NC(=O)C(C)(C)C)sc1[N+](=O)[O-] | -8.33%
O=C(NS(=O)(=O)c1cccs1)[C@H]1O[C@@H](n2ccc(=O)[nH]c2=O)[C@H](O)[C@@H]1O | -0.49%
CCN(CC)CCCC(C)n1c2nc(=O)[nH]c(=O)c-2nc2cc(Cl)ccc21 (stereo not drawn) | 54.6% (active)
Cc1ccc(CNC(=O)COc2ccc3c(c2)CCC3)cc1 | 1.31%
CCOc1c(OC)cccc1C(=O)NCC1(c2ccccc2)CCCC1 | -3.45%
O=S1(=O)c2c(cccc2N2CCCCC2)O[C@H](COCc2ccccc2)CN1C1CC1 | 2.48%
O=C(C(=O)N1CCC(CNS(=O)(=O)Cc2ccccc2)CC1)c1cc2ccccc2o1 | -2.01%
O=C(N/N=C/c1ccoc1)c1ccc(Cl)cc1Cl | 2.14%
O=C(NNC(=O)c1ccccc1O)c1ccccc1O | 40% (active)
Cc1cc(NCCc2c[nH]c3ccccc23)ccc1Oc1cccnc1 | -1.7%
Cc1ccc(CCC(=O)Nc2ncc(Cc3cc(Cl)ccc3Cl)s2)o1 | -1.49%

SMILES | inhibition
COc1cc(/C=C(/NC(=O)c2ccccc2)C(=O)Nc2cccc(O)c2)c([N+](=O)[O-])cc1OC | -4.87%
CC(C)(C)c1ccc(S(=O)(=O)NCC2CCN(C(=O)C(=O)c3cc4ccccc4o3)CC2)cc1 | -7.28%
COc1ccccc1N(CC(=O)N/N=C(\C)c1ccccc1O)S(=O)(=O)c1ccc(C)cc1 | 26.6% (active)
COc1cc(OC)cc(-c2c(-c3cccs3)c3cc(-c4ccc(OC)nc4)ccc3n2C)c1 | -3.68%
C#CCN([C@@H](C)C(=O)OCC)S(=O)(=O)c1ccc(Br)cc1F | 1.93%
CN1C(=O)C2CC(O)C(SC3CC4C(=O)N(C)C(=O)C4CC3O)CC2C1=O (stereo not drawn) | 0.12%
O=C(NC(=S)Nc1ccccc1C(=O)O)c1ccc(-c2ccc(Br)cc2)o1 | 4.88%
CC1=CC(C)(C)NC(=S)N1NC(=O)c1ccccc1Cl | -4.79%
CC(C)(C)n1nc(C2CC2)c(Br)c1NC(=O)c1ccccc1F | -0.36%
COC(=O)[C@]12C[C@H](CC(=O)NCc3cccc(C(F)(F)F)c3)C(=O)N(Cc3ccc4c(c3)OCO4)C1=C[C@H](COCc1ccccc1)O[C@@H]2C | 0.9%
CC(=O)C1=C(C)N(Cc2ccc(Cl)cc2)C(=S)NC1c1ccc(F)cc1 (stereo not drawn) | 3.88%
CN1c2ccc(C=O)c3c(C=O)ccc(c23)N(C)C1(C)C | 35% (active)
CCOC(=O)C1=C(C(=O)OCC)C2N(Cc3ccc(C#N)cc3)c3ccccc3[C@@]23C[C@@H](C(=O)OC)N(S(=O)(=O)c2ccc(F)cc2)C3=N1 (stereo partly drawn) | -0.94%
O=C(CN1CCN(c2ccc(O)cc2)CC1)NC1CCCc2ccccc21 (stereo not drawn) | -3.37%
COC(=O)C1=C(C)N(Cc2cccc(C(F)(F)F)c2)C(=NCc2cccc(C(F)(F)F)c2)NC1c1ccccc1C(F)(F)F (stereo not drawn) | 7%
CCOC(=O)Cn1c2c(n(-c3ccc(F)cc3)c1=O)C=C(c1ccccc1)[C@@H](C)C(C(=O)N(C)C1CCCCC1)=C2 | 5.23%
CCOC(=O)CNC(=O)N(C)[C@H]1C[C@H]2c3[nH]c4c(-c5ccc6c(c5)OCO6)cccc4c3CCN2C(=O)[C@H]1[C@H](C)O | -3.41%
O=C(NCC(O)c1nc2ccccc2[nH]1)c1ccc(Br)cc1 (stereo not drawn) | 4.63%
COc1cc(OC)cc(-c2c(-c3ccc(F)cc3)c3cc(-c4ccc5cc[nH]c5c4)ccc3n2C)c1 | -1.04%
C[C@H]1CN([C@@H](C)CO)C(=O)CCCn2nncc2CO[C@@H]1CN(C)C(=O)Nc1ccc(N2CCN(C)CC2)cc1 | 3.36%
C[C@H](CO)N1C[C@H](C)[C@@H](CN(C)C(=O)Nc2ccccc2F)OCc2cn(nn2)CCCC1=O | 4.97%

SMILES | inhibition
Cc1cc2occ(CC(=O)NNC(=O)c3ccccc3F)c2cc1C | 2.71%
COc1ccc(CNS(=O)(=O)c2cc(Br)ccc2Br)cc1 | 1.49%
O=C(NNC(=S)Nc1ccc(Br)cc1Cl)c1ccco1 | 0.36%
CCOC(=O)c1c(N)c(C#N)nn1-c1ccccc1C(=O)OC | -3.5%
CC(Sc1nnc2c(n1)C1CCC2(C)C1(C)C)C(=O)Nc1ccccc1 (stereo not drawn) | 1.84%
CC[C@H](C)[C@H]1CNC(=O)C(=O)N1CC1CCN(CCc2ccc(OC)c(OC)c2)CC1 | 4.26%
Nc1ncnc2c1ncn2C1OC(CO)CC1O (stereo not drawn) | -7.35%
COc1ccc(CC(=O)N/N=C/c2cc([N+](=O)[O-])cc(Br)c2O)cc1 | 37.3% (active)
C[C@@H](NC(=O)OC(C)(C)C)c1nnc(S(=O)(=O)Cc2ccccc2)o1 | 6.57%
COc1ccc(NS(=O)(=O)c2cc(NC(=O)C3CCCCC3)ccc2N2CCOCC2)cc1 | 0.76%
CN(NC(=O)c1ccccc1F)c1nc(C(F)(F)F)nc2ccccc12 | 27.9% (active)
Cc1ccc(S(=O)(=O)NCCC(=O)NNC(=O)C2COc3ccccc3O2)cc1 (stereo not drawn) | -2.9%
COC(=O)[C@]12C[C@H](CC(=O)NCc3ccc(OC)c(OC)c3)C(=O)N(Cc3ccccc3)C1=C[C@H](C(C)C)O[C@@H]2C1CC1 | 1.22%
COC(=O)C1=C(C)N(Cc2ccc(F)cc2)C(=S)NC1c1cccc(Cl)c1 (stereo not drawn) | 3%
NNC(=O)c1oc2nc(-c3ccccc3)cc(-c3ccco3)c2c1N | 16.2%
COC(=O)C1=C(C)N(Cc2cccc(C(F)(F)F)c2)C(=NCc2ccccc2)NC1c1ccc(Cl)cc1 (stereo not drawn) | 7.39%
CN1CCCc2nc(-c3ccccc3)ccc21 | 3.5%
Cc1cc2nc3c(=O)[nH]c(=O)nc-3n(C[C@H](O)[C@H](O)[C@H](O)CO)c2cc1C | 19.9% (active)
COc1ccc(-c2c(-c3cc(OC)cc(OC)c3)n(C)c3ccc(-c4ccn[nH]4)cc23)cc1 | 23.9% (active)
COC(=O)C(C(=O)OC)c1ccccc1NS(=O)(=O)c1cccc2ccccc12 | 6.59%
